Screens as filed in PubChem BioAssay.
TDP1 cell noCPT = qHTS for Inhibitors of human tyrosyl-DNA phosphodiesterase 1 (TDP1): qHTS in cells in absence of CPT. DT40 Tdp1-/- hTDP1 cells, no CPT, ATP luminescence, 48 h. Potency, µM (titrated, usually from 46.2 µM), hits mostly inhibitors. 420,000 compounds, 15% hits. AID 686978, 2013; further: nearly all actives have a fitted effect of over 55% in size
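DT40 Tdp1-/-;hTDP1 cells, no CPT (DMSO vehicle only), 400 cells/well; compounds pin-transferred; ≥48 hr, 37 °C; CellTiter-Glo 30 min RT dark, luminescence read.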
HT1080-NT tox = kills 2HG-producing HT-1080-NT fibrosarcoma cells. HT-1080-NT fibrosarcoma viability, CellTiter-Glo ATP luminescence, 48 h. Potency, µM (highest dose often 46.1 µM), hits mostly cytotoxic. 360,000 compounds, 1.6% hits;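 further: NT is the 2HG producing partner of a matched IDH1 knockdown line; nearly all actives have a fitted effect of over 55% in size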
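Viability of the 2HG-overproducing fibrosarcoma line after 48 hours of compound exposure at 37 degrees C was determined by luminescence with CellTiter-Glo, and concentration-effect curves were then fitted and categorized.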
HT1080 IDH1KD tx = toxicity to HT-1080 IDH1 knockdown cells (counter line). HT-1080 IDH1 knockdown viability, ATP luminescence, 48 h. AID 686971. Potency, µM (doses to about 46.1 µM), usual class: cytotoxic. 360,000 compounds, 2% hits
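CellTiter-Glo luminescence after 48 h compound exposure at 37 degrees C of IDH1-knockdown HT-1080 cells in 5% FBS RPMI. %Activity scaled between DMSO wells and cell-free media wells, with curves fitted and assigned curve classes.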
TDP1 cell CPT = DT40-hTDP1 cell growth loss with CPT; chicken DT40 Tdp1-/-;hTDP1 cells + 20 nM CPT, ATP luminescence, 48 h; Potency, µM (doses to about 46.2 µM), hits mostly inhibitors; 420,000 compounds, 12% hits; AID 686979; further: nearly all actives have a fitted effect of over 55% in size
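Cell growth measured by CellTiter-Glo luminescence after a minimum 48 h, 37 C compound exposure with 20 nM CPT in Tdp1-knockout DT40 cells stably expressing hTDP1, seeded 400/well; qHTS titration format.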
IL1B secr inh = inhibitors of inflammasome signaling (IL-1 beta secretion); THP-1 LPS/ATP IL-1B secretion, AlphaLISA, 16 h; active compounds read low; activity change, % at 57.5 µM; 360,000 compounds, 4.7% hits; AID 743279; in the data active means activity change below about -50%; inconclusive means mostly about -30% to -49%
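Secreted IL-1B measured by AlphaLISA bead assay after 16 h compound exposure of THP-1 cells; compounds (final up to 57.5 uM) added 1 h before LPS (250 ng/mL) and ATP (1.25 mM) stimulation; lower signal means less secretion.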
Of the large screens only hits and unclear results are named; the others gave an inactive call. Most compounds without a hit are left out; they make up all but 19% or so of the library. Unless noted, the call rests on the fitted dose curve; in most records, active means well fitted curve in the direction sought with a large enough effect; inconclusive means small, poorly fitted or top-dose-only effect, or another doubt; inactive means no such curve, though single readings can be large; an effect the other way counts as inactive or inconclusive.

C=CCn1c(SCc2c(F)cccc2Cl)nnc1-c1ccco1	TDP1 cell noCPT 16µM, TDP1 cell CPT 21µM
O=c1[nH][nH]c(C(F)(F)F)c1/C=N/N1CCOCC1	none
COc1cccc(/C=N/Nc2snc(SC)c2C#N)c1	HT1080-NT tox inconclusive, HT1080 IDH1KD tx inconclusive
COC(=O)c1c(C(=O)OC)c(-c2ccc(Cl)cc2)n2c1CS(=O)(=O)C2	TDP1 cell noCPT 20.6µM, TDP1 cell CPT 20.6µM
COc1cccc(/C=N/NC(=O)c2[nH]c(C)c(C(=O)N/N=C/c3cccc(OC)c3)c2C)c1	TDP1 cell noCPT inconclusive, TDP1 cell CPT inconclusive
CCCCCc1ccc(S(=O)(=O)NCCc2ccncc2)cc1	TDP1 cell noCPT 16.4µM, HT1080 IDH1KD tx inconclusive, TDP1 cell CPT 20.6µM, IL1B secr inh inconclusive
CCOC1(OCC)C(c2ccc(Cl)cc2)C(C#N)(C#N)C1(OCC)OCC (configuration not stated)	TDP1 cell noCPT 18µM, HT1080-NT tox inconclusive, HT1080 IDH1KD tx inconclusive, TDP1 cell CPT inconclusive, IL1B secr inh -57
COc1cccc(C2CC(=O)Nc3cc4c(cc32)OCO4)c1OC(C)C (configuration not stated)	TDP1 cell noCPT inconclusive, TDP1 cell CPT 21µM (no result: HT1080-NT tox, HT1080 IDH1KD tx, IL1B secr inh)
NS(=O)(=O)c1ccc(NC(=O)COC(=O)c2cnc(Cl)c(Cl)c2)cc1	IL1B secr inh -75
COc1ccc(C)cc1NC(=O)CN1CCN(S(=O)(=O)c2ccc(F)cc2)CC1	TDP1 cell noCPT inconclusive, TDP1 cell CPT inconclusive
Cc1cc(C)cc(N2CCn3c2nc2c3c(=O)n(CCc3ccccc3)c(=O)n2C)c1	none (no result: HT1080-NT tox, HT1080 IDH1KD tx, IL1B secr inh)
CCCc1[nH]nc2c1C(c1cn[nH]c1-c1ccc(F)cc1)C(C#N)=C(N)O2 (configuration not stated)	TDP1 cell noCPT 10µM, HT1080-NT tox inconclusive, TDP1 cell CPT 9.2µM, IL1B secr inh -90
COc1ccc(S(=O)(=O)N2CCCCCC2)cc1NC(=O)c1c2c(nc3ccccc13)CCN(Cc1ccccc1)C2	TDP1 cell noCPT inconclusive, TDP1 cell CPT 16µM
COCCn1c2nc(=O)n(-c3ccccc3)c(=O)c-2nc2ccccc21	TDP1 cell noCPT 11.6µM, HT1080 IDH1KD tx inconclusive, TDP1 cell CPT inconclusive
COC(=O)c1ccc(CSc2nc3ccccc3c(=O)n2Cc2ccco2)o1	TDP1 cell noCPT 16µM, HT1080-NT tox inconclusive, TDP1 cell CPT 23µM
COc1cccc(CNC(=O)Nc2cccs2)c1	TDP1 cell noCPT inconclusive, TDP1 cell CPT 7.31µM
COc1ccc(OC)c(CN2CCOc3ccc(CN4CCC(O)(c5cccnc5)CC4)cc3C2)c1	TDP1 cell noCPT inconclusive (no result: HT1080-NT tox, HT1080 IDH1KD tx, IL1B secr inh)
N#CC(Cc1cccs1)c1nc2ccccc2[nH]1 (configuration not stated)	none
CC1=N/C(=C\c2ccccc2Cl)C(=O)O1	none
CCCCC(O)c1ccccc1 (configuration not stated)	none (no result: HT1080-NT tox, HT1080 IDH1KD tx, IL1B secr inh)
CCCC(=O)Nc1ccccc1-c1nnn(CC(=O)Nc2ccc(OC)cc2)n1	TDP1 cell noCPT 20.6µM, TDP1 cell CPT inconclusive
Cc1cc(C(=O)OCC(=O)NCCC(C)C)c2ccccc2n1	none
Cc1cc(C)cc(N(CCC#N)C(=O)CSc2n[nH]c(N)n2)c1	none
C[C@H]1CCCCO[C@H](CN(C)CC2CCCCC2)[C@@H](C)CN([C@@H](C)CO)C(=O)c2cc(NS(=O)(=O)c3ccccc3)ccc2O1	HT1080-NT tox inconclusive, HT1080 IDH1KD tx inconclusive, TDP1 cell CPT inconclusive, IL1B secr inh inconclusive
CC(Oc1ccc(Br)cc1)C(=O)Nc1ccncc1 (configuration not stated)	TDP1 cell noCPT inconclusive, HT1080-NT tox inconclusive, TDP1 cell CPT inconclusive
N#Cc1cnn(-c2cc(Cl)ccc2Cl)c1N	none
NS(=O)(=O)c1ccc(NC(=O)COC(=O)c2cc([N+](=O)[O-])ccc2Cl)cc1	IL1B secr inh -90
C[C@H]1CN([C@@H](C)CO)S(=O)(=O)c2ccc(Br)cc2O[C@H]1CN(C)S(=O)(=O)c1ccccc1	TDP1 cell noCPT 16µM, TDP1 cell CPT 16µM
